High-throughput results: PubChem BioAssay, several laboratories
In the library only some 11% were active in any assay of this set; here they are far more common.
Autophagy HCS: alters autophagy in cells; calls only at 10 µM (by protocol); hit rate 0.98% among 190,000; MEF GFP-LC3 puncta imaging; test concentration mostly 10 µM; AID 463193;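 active means percentage of spot-positive cells more than 3 SD above its plate mean, without a fluorescence outlier flag or 80% toxicity; inconclusive means no clear call, values can overlap the other calls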
Insulin prom inh: TRM-6 insulin promoter activity inhibition | TRM-6 cells (human fetal islet line), insulin promoter-eGFP reporter, imaging; reporter expression induced with tamoxifen | hit rate 0.9% among 130,000 | inhibition, % at 2 µM | AID 1273;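 active means inhibition above the mean plus 3 SD, with well images judged a real hit on visual review, cut at about 60% in these data, passing the limit was not always enough; inconclusive means inhibition over the cutoff but images rejected on review; inactive means inhibition not above the cutoff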
WT yeast gro inh: growth inhibition of WT yeast, mitochondrial fusion screen | mitochondrial fusion phenotypic screen, WT strain | hit rate 2.1% among 190,000 | AID 1362 | inhibition, % at 10 µM; in the data active means inhibition above about 58%; tested in S. cerevisiae
L major viab: Leishmania major promastigote growth inhibition | Leishmania major promastigotes, resazurin fluorescence viability | inhibition, % at 10 µM | hit rate 9% among 200,000 | AID 1063; in the data active means inhibition above about 50%;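 further: promastigotes grown with compound for 44 hours at 28 °C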
Ins promoter up: MIN6 insulin promoter up-regulation; z-score at 5 µM; MIN6 insulin promoter-GFP reporter, high-content imaging; stronger effect = higher value; AID 1625; hit rate 0.3% among 190,000;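 active means z-score above 3 at 5 µM with at least 500 cells counted in the well; inconclusive means wells under 500 cells, flagged as cytotoxic or low count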
Numbers stand for hits; n = inactive; u = inconclusive; x = no result shown; + = active, no number.

SMILES	Autophagy HCS	Insulin prom inh	WT yeast gro inh	L major viab	Ins promoter up
O=C(CSc1nnc(NC(=O)c2ccc(S(=O)(=O)N3CCOCC3)cc2)s1)Nc1ccccc1C(F)(F)F	n	n	n	92	n
Cc1nc2ccccc2n1CC(=O)OCC(=O)NC1CC1	+	x	n	n	n
CCC1(C)CC(CCN(Cc2ccco2)C(C)=O)(c2ccccc2)CCO1 (stereo unspecified)	n	x	n	n	n
CCc1ccc(S(=O)(=O)/N=C2/C=C(Sc3ncn[nH]3)C(=O)c3ccccc32)cc1	n	n	n	100	n
O=C(Nc1cccc(-c2cn3cccnc3n2)c1)c1ccc2c(c1)OCO2	n	n	x	98	n
Fc1ccc(-c2cc(C(F)(F)F)nc(NCc3cccs3)n2)cc1	n	n	n	n	n
C/C(CC(=O)Nc1ccccn1)=N\NC(=O)c1cnccn1	x	x	x	x	n
CC(C)(C)C(=O)NC(NC(=S)Nc1sc2c(c1C#N)CCCC2)C(Cl)(Cl)Cl (stereo unspecified)	n	n	n	n	n
Cc1ccc(Cl)cc1Nc1nc(-c2sc(NC(=O)c3ccco3)nc2C)cs1	n	x	n	n	n
CC(=O)NCc1ccc(C(=O)CCl)cc1	n	x	n	93	n
COc1ccccc1N1CCN(CC(O)c2ccc3cc[nH]c3c2)CC1 (stereo unspecified)	x	x	n	89	n
CSC1=NCCN1C(=O)C12CC3CC(CC(C3)C1)C2	n	n	n	51	n
COc1ccccc1C(=O)NCC1CCN(c2ccc(S(=O)(=O)N3CCOCC3)cc2)CC1	n	n	n	100	x
O=C(c1cc(NC(=O)C23CC4CC(CC(C4)C2)C3)cc(NC(=O)C23CC4CC(CC(C4)C2)C3)c1)N1CCCCC1	n	n	n	91	u
CC(OC(=O)c1cc2sccc2n1C)C(=O)NC(C)(C)C (stereo unspecified)	n	x	n	n	n
Cc1ccc(NC(=O)CS(=O)(=O)c2c[nH]c3ccccc23)c(C)c1	n	x	n	n	n
CCCCOP(=O)(c1ccc(N(C)C)cc1)C(Nc1ccccc1)c1ccccc1 (stereo unspecified)	n	x	81.2	n	n
CCCN1Cc2cccc(C(=O)Nc3ccc4c(c3)OCCO4)c2C1=O	n	x	n	69	n
CC(C)Cn1c(=O)c(C(=O)N/N=C/c2cccc(F)c2)c(O)c2ccccc21	n	n	n	70	n
CCOc1ccc(N(CC(=O)Nc2ccccc2C(=O)NC(C)CC)S(C)(=O)=O)cc1 (stereo unspecified)	n	n	n	n	n
COCCCN1C(=O)c2[nH]nc(-c3ccccc3O)c2C1c1ccc(Cl)cc1 (stereo unspecified)	n	x	n	66.2	n
Cc1ccc(CNc2ccc(S(=O)(=O)N3CCOCC3)cc2[N+](=O)[O-])cc1	n	x	n	n	n
Cc1c([N+](=O)[O-])c2ccc(O)cc2n1-c1ccccc1	x	x	x	x	n
Cc1cccc(-c2ncc(CN3CCCC(CO)(Cc4cccc(Cl)c4)C3)cn2)c1 (stereo unspecified)	n	n	62.6	n	n
CC(C(=O)Nc1ccncc1)(c1ccccc1)c1ccccc1	n	x	n	n	n
SMILES	Autophagy HCS	Insulin prom inh	WT yeast gro inh	L major viab	Ins promoter up
CC(=O)N/C(=C/c1ccc2c(c1)OCO2)C(=O)NCCO	n	n	n	n	n
CC1CCCCC1NC(=O)c1cn(C)c2ccc(S(=O)(=O)N3CCCC3)cc2c1=O (stereo unspecified)	n	x	n	n	n
COc1ccc(CN2CCN(C3CCSCC3)CC2CCO)c(C)c1C (stereo unspecified)	n	x	n	87.6	n
CC(NC(=O)/C(C#N)=C1\N=C(NC(=O)c2ccco2)c2ccccc21)c1ccccc1 (stereo unspecified)	x	x	x	x	3.7
O=C(Nc1ccc(S(=O)(=O)N2CCCC2)cc1)c1ccc2c(=O)n3c(nc2c1)CCCCC3	n	n	n	n	n
COc1ccccc1N1CCN(CC(=O)Nc2ccc(Cl)c(C(F)(F)F)c2)CC1	n	n	58	n	n
CC(C)Oc1ccc(Cc2cnc(N)nc2N)cc1	n	n	n	58	x
CCCOc1ccc(Cc2c(Cl)nc(SC)nc2OC)cc1	n	n	n	n	n
C=CCOc1ccc2c(c1)c(=O)cc(C(=O)O)n2CC	x	x	x	x	n
CCn1c(SCC(=O)c2cc(C)n(C)c2C)nnc1-c1ccccc1	n	n	n	n	n
CC(NCc1ccc(S(N)(=O)=O)cc1)C(=O)Nc1ccc([N+](=O)[O-])cc1Cl (stereo unspecified)	n	n	n	n	n
COc1ccccc1CN1CCN(C(=O)c2ccncc2)CC1	n	x	n	n	n
O=C(CSc1ncnc2scc(-c3ccccc3)c12)Nc1ccc(C(=O)O)cc1	x	x	x	x	n
CCCOc1ccc(Cc2c(Cl)nc(SC)nc2N(C)C)cc1	n	n	63.7	n	n
CCc1ccc(NC(=O)CN(c2cccc(C)c2)S(C)(=O)=O)cc1	n	x	n	n	x
CCOC(=O)C1=C(N)n2c(s/c(=C\c3ccncc3)c2=O)=C(C(=O)OCC)C1c1ccncc1 (stereo unspecified)	n	n	n	52	x
Cc1ccc(C)c(C(=O)COC(=O)c2cc([N+](=O)[O-])ccc2NCCO)c1	n	x	60	n	n
CSc1ccccc1NC(=O)Cn1nc([N+](=O)[O-])cc1C	n	x	n	n	n
CCN(CCCNC(=O)C1CCCN(S(=O)(=O)c2cnc[nH]2)C1)c1ccccc1 (stereo unspecified)	x	x	n	n	n
CCN(CC)P(=O)(Nc1cccc(C(F)(F)F)c1)c1ccc(N(C)C)cc1NC(=O)c1ccco1 (stereo unspecified)	n	x	n	91	n
CCOC(=O)Oc1ccc2oc(C)c(C(=O)OCCOC)c2c1	n	n	n	n	n
Cc1cc(C)c2nc(NNC(=O)c3ccc(S(=O)(=O)N4CC(C)CC(C)C4)cc3)sc2c1 (stereo unspecified)	n	n	n	99	n
COc1ccc(Cn2c3ccc(OC)cc3c3nc4ccccc4nc32)cc1	+	x	n	n	n
O=C(NCCc1ccc(F)cc1)N1CCOCC1	n	83	n	n	n
COC(=O)c1sc(SC)c(-c2ccon2)c1C	x	x	x	x	n
SMILES	Autophagy HCS	Insulin prom inh	WT yeast gro inh	L major viab	Ins promoter up
O=C(NCCN1CCOCC1)c1ccc2c(c1)N(Cc1ccccc1F)C(=O)c1ccccc1S2	+	x	n	100	n
COc1ccc(NC(=O)CSc2nc3ccccc3c(=O)n2Cc2cccs2)c(OC)c1	n	n	n	n	n
CCNC(=O)NC(=O)COC(=O)CCc1nc(=O)c2ccccc2n1C	n	n	n	n	n
COc1ccc(CC2(CO)CCN(Cc3ccc(OC(F)(F)F)cc3)CC2)cc1	n	x	n	78	n
Fc1ccc(Cn2nnnc2CN2CCN(C3CCCC3)CC2)cc1	n	n	n	94	n
Cc1ccc(C(=O)Nc2ccc(CN3CCCCC3)cc2)c(C)c1	n	x	n	74	n
O=c1[nH]c(Cc2ccccc2)nc2c1oc1ccccc12	n	n	n	n	n
NC(=S)n1[nH]c(-c2ccc([N+](=O)[O-])cc2)c(N=Nc2ccc(O)cc2)c1=O	n	n	n	97	n
O=C(Cc1ccc(NS(=O)(=O)c2ccc(F)cc2)cc1)NCc1ccccc1	n	n	n	n	n
COc1cc(NC(=O)c2ccc(OC)c([N+](=O)[O-])c2)ccc1NC(=O)c1cccs1	n	n	n	84.3	n
O=C(c1cc2ccc([N+](=O)[O-])cc2oc1=O)N1CCOCC1	n	x	n	n	n
CCN(c1ccccc1)P(=O)(Nc1ccccc1)Nc1ccccc1	x	x	x	x	n
O=Cc1ccccc1Oc1ccccc1	n	n	n	n	n
